PLK1 PBD inh = PLK1 (human) polo-box domain binding inhibition; P53350; Plk1 PBD binding of FITC phosphopeptide, fluorescence polarization; Potency, µM, for the others: max response, negative = inhibition, usual class: inhibitors; actives 2.8% (n = 360,000); note: series mostly up to about 57 µM; % is set by controls: 0 for no effect and ±100 for the full control effect; nearly all actives have a fitted effect of over 65% in size
JMJD2A Tudor = JMJD2A Tudor domain (human) inhibition; Potency, µM (highest dose often 114 µM), for the others: at the highest dose activity change, negative = inhibition, most hits filed as inhibitors; AlphaScreen JMJD2A-Tudor / H3K4me3 peptide binding; O75164; actives 4.4% (n = 390,000); note: % is set by controls: 0 for no effect and ±100 for the full control effect; nearly all actives have a fitted effect of over 50% in size
Sfp inh = blocks B. subtilis Sfp PPTase activity. Q9F4F7. Biochemical Sfp PPTase activity, qHTS. Potency, µM, for inactives: largest response in the series, negative = inhibition, usual class: inhibitors. actives 3.5% (n = 310,000);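 note: the enzyme is Sfp with the accession as filed and its product quenches rhodamine fluorescence; 0% = enzyme reaction without inhibitor and -100% = no enzyme wells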
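Buffer: 50 mM Hepes-Na pH 7.6, 10 mM MgCl2, 0.01% Nonidet P-40, 0.01% BSA. Enzyme 15 nM, pre-exposed to compound 15 min; substrates then added and fluorescence change tracked over 30 min.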
BAZ2B block = BAZ2B (human) inhibition; actives 4.4% (n = 360,000); Potency, µM (doses to about 114 µM), without a hit: at the highest dose activity change, negative = inhibition, hits mostly inhibitors; AID 504333; AlphaScreen BAZ2B-H3K14Ac peptide displacement; Q9UIF8; note: % is set by controls: 0 for no effect and ±100 for the full control effect; nearly all actives have a fitted effect of over 60% in size
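Multi-concentration screen (max 110 uM) measuring displacement of acetylated histone H3 peptide from BAZ2B by AlphaScreen, using 50 nM protein, 50 nM peptide and 10 ug/mL streptavidin donor plus Ni-chelate acceptor beads.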
HP1b chromo inh = HP1-beta chromodomain-methylated histone interaction inhibition; P83916; AlphaScreen HP1-beta / biotin-H3K9me3 peptide binding; Potency, µM (titrated, usually from 114 µM), inactives show top-dose activity change, negative = inhibition, usual class: inhibitors; actives 0.56% (n = 390,000); AID 540317; note: nearly all actives have a fitted effect of over 70% in size
Target sequence (P83916 whole entry, looked up): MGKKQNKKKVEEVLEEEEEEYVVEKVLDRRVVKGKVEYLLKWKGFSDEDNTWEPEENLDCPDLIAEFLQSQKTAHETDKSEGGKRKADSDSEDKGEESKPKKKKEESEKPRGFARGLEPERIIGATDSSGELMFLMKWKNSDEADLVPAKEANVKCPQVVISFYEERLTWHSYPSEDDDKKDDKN
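AlphaScreen: HP1-beta (50 nM) preformed 30 min with biotin-H3(1-18)K9me3 peptide (50 nM) in PBS pH 7.4, 0.01% Tween-20. Compound added for 30 min at RT, then streptavidin donor/nickel chelate acceptor beads (10 ug/mL) for 30 min.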
G9a block = G9a (human) methyltransferase inhibition; Potency, µM (series often up to 102 µM), without a hit: at the top dose activity, negative = inhibition, hits mostly inhibitors; Q96KQ7; G9a H3K9 monomethylation, AlphaScreen, 2 h; actives 8.8% (n = 350,000); AID 504332; note: % is set by controls: 0 for no effect and ±100 for the full control effect; nearly all actives have a fitted effect of over 75% in size
Target sequence (Q96KQ7 913-1193 limits assumed): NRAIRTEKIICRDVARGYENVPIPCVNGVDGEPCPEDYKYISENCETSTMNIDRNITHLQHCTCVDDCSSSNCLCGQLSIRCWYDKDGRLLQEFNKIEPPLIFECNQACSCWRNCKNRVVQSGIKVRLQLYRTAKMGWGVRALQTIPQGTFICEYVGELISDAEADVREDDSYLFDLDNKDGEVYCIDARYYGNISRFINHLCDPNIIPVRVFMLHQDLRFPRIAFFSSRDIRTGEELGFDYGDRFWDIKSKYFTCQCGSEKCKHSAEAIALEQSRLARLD
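Compounds were preincubated with 20 nM G9a for 15 min, after which biotinylated H3K9 peptide (500 nM) and SAM (20 uM) started a 2 h room-temperature reaction. Monomethylated product was quantified by antibody-based AlphaScreen chemiluminescence.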
* = called active by the depositor; [ ] = another dose, or the depositor's remark. Compounds with a hit are over-represented: about 12% of the library has one in this group of screens. Calls come from the whole dose curve; as a rule, active = well fitted curve in the direction sought with a large enough effect; inconclusive = small, poorly fitted or top-dose-only effect, or another doubt; inactive = no such curve, though single readings can be large; an effect the other way counts as inactive or inconclusive. Potency is the fitted concentration of half-maximal effect.

`O=C(CC1NCCNC1=O)Nc1cccc(F)c1` (centres undefined) gave JMJD2A Tudor -2%, BAZ2B block -6%, HP1b chromo inh 57% and G9a block 10%[59 µM].
COc1ccc(N2CCN(C(C)C(=O)N3CC(C)OC(C)C3)CC2)cc1 (centres undefined) was read as PLK1 PBD inh -14%, JMJD2A Tudor 0.89µM*, Sfp inh inconclusive, BAZ2B block 56µM*, HP1b chromo inh inconclusive and G9a block 45µM*.
`Cc1[nH]c2ccccc2c1[C@H]1[C@@H](CC#N)C1(C)C` gave PLK1 PBD inh 30µM*, JMJD2A Tudor -24%[11.4 µM], Sfp inh inconclusive, BAZ2B block inconclusive, HP1b chromo inh inconclusive and G9a block inconclusive.
Cc1nn(-c2ccccc2)c(C)c1NC(=O)COC(=O)CCOc1ccccc1 was read as PLK1 PBD inh 0%, JMJD2A Tudor -8%, BAZ2B block -26%, HP1b chromo inh 23% and G9a block -9%[0.501 µM].
Screening O=c1c2cc3c(cc2[nH]c(=S)n1Cc1ccco1)OCO3 returned PLK1 PBD inh -14%, JMJD2A Tudor -7%, Sfp inh 20µM*, BAZ2B block -25%, HP1b chromo inh 23% and G9a block 40µM*.
CCN(CC)c1ccc(NC(=S)NC(=O)Cc2ccccc2)cc1 was read as PLK1 PBD inh inconclusive, JMJD2A Tudor 25µM*, Sfp inh 8%, BAZ2B block 11µM*, HP1b chromo inh inconclusive and G9a block 7.9µM*.
`CCCNC(=O)COC(=O)c1cc2c(=O)n3ccccc3nc2s1` gave PLK1 PBD inh -4%, JMJD2A Tudor -9%, Sfp inh -25%, BAZ2B block 4%, HP1b chromo inh 28% and G9a block inconclusive.
`O=C(O)/C=C/C(=O)NNC(=O)c1ccc(Br)cc1` gave PLK1 PBD inh -6%, JMJD2A Tudor -7%, Sfp inh -11%, BAZ2B block -2%, HP1b chromo inh 32% and G9a block 25µM*.
`Cc1ccc(NCC(=O)N/N=C/c2cc(O)ccc2[N+](=O)[O-])cc1` gave PLK1 PBD inh -6%, JMJD2A Tudor -17%, Sfp inh 17%, BAZ2B block inconclusive, HP1b chromo inh 13% and G9a block 50µM*.
`O=C(CSc1nc(-c2ccccc2)nc2c1Cc1ccccc1O2)N1CCCCC1` gave JMJD2A Tudor -8%, BAZ2B block -22%, HP1b chromo inh 46% and G9a block 6%[59 µM].
`Cc1cc(=O)n(Cc2ccco2)c(=S)[nH]1` gave PLK1 PBD inh -14%.
For O=C(O)c1cccc(NC(=O)c2cn(-c3ccccc3)nc2-c2cc3ccccc3o2)c1 the results were PLK1 PBD inh inconclusive, JMJD2A Tudor -28%, Sfp inh 1%, BAZ2B block 50µM*, HP1b chromo inh -2% and G9a block 5%[59 µM].
Screening CN(NC(=O)C(=O)NCc1ccco1)C(=O)Nc1ccc(Cl)cc1 returned PLK1 PBD inh 4%.
Cc1ccc(C2=NN(CCC(=O)NCCc3cccc(C)c3)C(=O)CC2)cc1 was read as JMJD2A Tudor -25%, BAZ2B block -10%, HP1b chromo inh 30% and G9a block 0%[59 µM].
COc1ccc(NC(=O)CNC(=O)C2CCCCC2)cc1 was read as PLK1 PBD inh -4%, JMJD2A Tudor -14%, Sfp inh 3%, BAZ2B block -2% and HP1b chromo inh 43%.
